Bioassay records from PubChem BioAssay.
Mtb MbtI inh – MbtI salicylate synthase inhibition. purified MbtI enzyme, fluorescence intensity read-out. inhibition, % (no concentration beside the values). P9WFX0. 0.89% of 100,000 active. AID 493033; in the data active = inhibition mostly above about 56%, no sharp cut-off; inactive = mostly below about 77%
Target sequence (P9WFX0 whole entry, looked up): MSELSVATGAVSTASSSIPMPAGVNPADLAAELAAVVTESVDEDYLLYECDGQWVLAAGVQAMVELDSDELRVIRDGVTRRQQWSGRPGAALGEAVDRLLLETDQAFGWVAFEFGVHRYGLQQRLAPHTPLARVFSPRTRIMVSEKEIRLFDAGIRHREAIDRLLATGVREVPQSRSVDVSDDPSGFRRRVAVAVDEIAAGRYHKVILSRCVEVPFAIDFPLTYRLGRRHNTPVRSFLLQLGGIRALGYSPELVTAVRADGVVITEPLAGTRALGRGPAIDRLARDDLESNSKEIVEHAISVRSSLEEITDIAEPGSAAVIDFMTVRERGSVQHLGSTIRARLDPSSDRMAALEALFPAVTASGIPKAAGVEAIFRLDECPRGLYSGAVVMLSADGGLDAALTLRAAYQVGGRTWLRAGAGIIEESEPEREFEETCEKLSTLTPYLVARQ
Mtb MenB inh – inhibitors of Mycobacterium tuberculosis MenB enzyme. MenB enzyme assay, absorbance read-out. inhibition, % (test concentration not listed). 0.43% of 100,000 active. AID 540299; in the data active = inhibition above about 21%, passing the limit was not always enough
AID504770 – growth inhibitors of E. coli YBA685 in a screen for V. cholerae RctB (chromosome II replication) inhibitors | E. coli YBA685 rctB-dependent plasmid, OD600 growth, 3 h; hits give low values | z-score (concentration not given with the values) | 0.27% of 130,000 active | AID 504770; in the data active = z-score below about -2, passing the limit was not always enough
PV pol inh – poliovirus RNA polymerase inhibition; P03300; AID 588519; 0.66% of 150,000 active; % elongation, % (compound at 16.7 µg/mL); poliovirus polymerase elongation, fluorescence polarization; hits give low values; in the data active = % elongation below about 90%
Large screens that a line does not name were inactive. An excerpt weighted towards active compounds, which were near 1.5% of everything screened.

COc1ccc(C(=O)CN2CCC(N3CCCCC3)CC2)cc1	none
CC1=CC(c2ccccc2)=C(C#N)C(=S)C1CC(=O)c1cccs1 (stereo not given)	PV pol inh 85 (no result: Mtb MbtI inh)
COC(=O)Cc1cc(=O)n(C(C)(C)C)[nH]1	none
O=c1[nH]c(=S)n(CCc2ccccc2)c2c1CN(CCc1ccccc1)CN2	none
Cc1nn(CCC(N)=S)c2nc(-c3ccccc3)ccc12	PV pol inh 73.0
O=C(C1CCCO1)N1CCN(C(=S)NC2CCCCC2)CC1 (stereo not given)	none
Cc1nnc(SCC(=O)c2ccc(O)c(O)c2)s1	none
CCc1ccc(NC(=O)/C=C/c2ccco2)cc1	none
CC(=O)N1C(=O)/C(=C2\SC(=S)N(C(C)C(=O)O)C2=O)c2ccccc21 (stereo not given)	Mtb MenB inh 33.8
COC(=O)Nc1nc(-c2cccc(Br)c2)cs1	none
CCOC(=O)C1CCN(CN2C(=O)CCC2=O)CC1	none
Cc1nc(C(N)=O)c(N)n1C	none (no result: Mtb MbtI inh)
COC(=O)C1(C(C)C)NC(c2ccccc2OC)C2C(=O)N(C)C(=O)C21 (stereo not given)	Mtb MenB inh 27
Cc1nnc(SCc2cccc(C(=O)c3ccccc3)c2)[nH]c1=O	Mtb MbtI inh 54.7
COC(=O)c1cc(S(=O)(=O)CC(c2ccccc2)N2CCCC2)c(Cl)cc1N1CCCC1 (stereo not given)	none (no result: Mtb MenB inh, PV pol inh)
Cn1cc(NC(=O)Nc2ccccc2F)c2ccccc2c1=O	PV pol inh 84
Cc1[nH]n(-c2nc3ccccc3s2)c(=O)c1C	none
N#CSC1C=CS(=O)(=O)C1 (stereo not given)	AID504770 -4.8 (no result: Mtb MbtI inh, Mtb MenB inh, PV pol inh)
COc1ccc(-c2nnc(SC3CCOC3=O)n2-c2ccccc2)cc1 (stereo not given)	none
COC(=O)c1c(-c2cccs2)csc1NC(=O)COc1ccc(C(C)C)cc1	PV pol inh 70 (no result: Mtb MbtI inh, Mtb MenB inh, AID504770)
O=C(c1ccccc1)c1ccc(OCC(O)CN2C(=O)c3ccccc3C2=O)cc1 (stereo not given)	none (no result: Mtb MbtI inh)
Cc1ccc(-n2c(C)cc(P(=S)(N3CCOCC3)N3CCOCC3)c2C)c(C)c1	Mtb MbtI inh 69
CCN(CCCNC(=O)c1cc2c(=O)[nH]c3ccc(C)cc3c2s1)Cc1ccccc1	PV pol inh 87 (no result: Mtb MbtI inh, Mtb MenB inh, AID504770)
Clc1ccc(CNc2nc3ccccc3[nH]2)cc1Cl	AID504770 -2.8
CCn1c(SCCC#N)nnc1-c1ccncc1	Mtb MenB inh 31
CC1CC(C)CN(CCN)C1 (stereo not given)	Mtb MenB inh 52
Cc1ccc(NC(=O)CSC(=N)N)cc1	none
C=Cc1ccc2c(c1)N(C)C(=C)S2	Mtb MbtI inh 62 (no result: Mtb MenB inh)
O=C(O)C1CCCN(S(=O)(=O)Cc2ccccc2)C1 (stereo not given)	none
O=c1c(=S)[nH]ccn1-c1ccccc1	Mtb MbtI inh 93
C=CCn1c(=S)[nH]c2cc(C(=O)O)ccc2c1=O	none
CCOc1ccc(-n2c(N)c(C(=O)N3CCN(C)CC3)sc2=S)cc1	none
O=C1C=CC(=O)N1CC1CCCO1 (stereo not given)	Mtb MbtI inh 62 (no result: Mtb MenB inh)
Cc1ccc(N=C2NN=C(c3ccccc3)C(C(=O)Nc3ccc4c(c3)OCO4)S2)cc1 (stereo not given)	PV pol inh 85
O=C1C(Sc2ccccc2)=C/C(=N/S(=O)(=O)c2cccs2)c2ccccc21	none
CCN1CCc2c(sc(=NC(=O)c3ccc(F)cc3)n2C(=O)c2ccc(F)cc2)C1	PV pol inh 65
O=C(NN=C1C2CC3CC(C2)CC1C3)c1cccc(O)c1	none
CCc1cccc(NC(=O)/C=C/c2ccco2)c1	Mtb MbtI inh 77.6
Cc1oc2ncn(C)c(=O)c2c1C(=O)N1CCCCC1	none
CN(C)C(=O)CN1CCNCC1	none
CN(C)C(=S)c1nc2ccccc2s1	none
C=CCc1c(C)nc(SC)nc1Nc1ccc(OC)cc1	none
CN(C)c1ccc(C(=C2C=CC(=[N+](C)C)C=C2)c2ccc(N(C)C)cc2)cc1	none
C1=CCC2NC(C1)Cc1ccccc12 (stereo not given)	Mtb MenB inh 29.3
CC(C)c1ccc(S(=O)(=O)/N=C2/C=C(Sc3ncn[nH]3)C(=O)c3ccccc32)cc1	PV pol inh 66.0
Cc1cc(C(=O)CSc2nnc(-c3cccs3)o2)c(C)n1CCc1ccc(F)cc1	none
NC(=O)c1sc(-c2ccsc2)cc1NC(=O)C(F)(F)F	none (no result: Mtb MbtI inh, Mtb MenB inh, PV pol inh)
CC1OC(OC2/C=C/C=C/C=C/C=C/CC/C=C/C=C/[C@H](C)[C@@H](O)[C@@H](C)[C@H](C)OC(=O)CC(O)CC(O)CC(O)CCC(O)C(O)C[C@]3(O)CC(O)C(C(=O)O)C(C2)O3)C(O)C(N)C1O (stereo not given in full)	none (no result: AID504770)
CCOc1ccc(NC(=O)c2c(NC(=O)c3ccncc3)sc3c2CCC(C(C)(C)C)C3)cc1 (stereo not given)	PV pol inh 83.0 (no result: Mtb MbtI inh, Mtb MenB inh, AID504770)
CN(C)[C@@H]1C(=O)C(C(=O)NCN2CCCC2)=C(O)[C@@]2(O)C(=O)C3=C(O)c4c(O)cccc4[C@@](C)(O)C3CC12 (stereo not given in full)	none (no result: AID504770)
CC(C)(C)c1cc(C(F)(F)F)c(C#N)c(SCC#N)n1	none
O=c1c2ccccc2n2c(=S)[nH]nc2n1-c1ccccc1	Mtb MbtI inh 93.8, PV pol inh 89.0
C=C1c2cccc(O)c2C(O)=C2C(=O)[C@]3(O)C(O)=C(C(N)=O)C(=O)[C@@H](N(C)C)[C@@H]3[C@@H](O)[C@H]12	AID504770 -3.4
CCOC(=O)c1ccc(NC(=O)c2cnc3c(-c4ccc(F)cc4)c(C)nn3c2C)cc1	PV pol inh 51 (no result: Mtb MbtI inh, Mtb MenB inh, AID504770)
COc1cc(C2=Nc3c(c(C)nn3-c3ccccc3)P(=O)(N3CCOCC3)O2)cc(OC)c1OC (stereo not given)	none
CCOC(=O)c1ccc(N)cc1	none
Fc1ccc(Cn2[nH]nnc2=S)cc1	Mtb MbtI inh 68.8
Oc1ccc(C(=S)N2CCCCC2)cc1	Mtb MbtI inh 57.9
Cc1cc(C)n(C(=O)c2ccoc2C)n1	Mtb MenB inh 36
CC(=O)Nc1sc2c(c1CN(C)C)CCCC2	none
CC1CN(C)CC(C)C1(O)c1ccccc1 (stereo not given)	none (no result: Mtb MbtI inh)
CN1CCN(C2=C(C(=O)Nc3ccc(Cl)cc3)CC/C2=C\c2ccccc2)CC1	none
CCOCCCNC1CC(C)CC(C)(C)C1 (stereo not given)	AID504770 -2.2
O=C(Nc1ccc(Cl)c(-c2nc3cc(Cl)ccc3o2)c1)c1cc2ccccc2o1	none (no result: Mtb MbtI inh, Mtb MenB inh, AID504770)
O=C(NCCC1=CCCCC1)C1CCCCC1	none (no result: PV pol inh)
COc1ccc(C(=O)N/C(=C\c2ccccc2)C(=O)NCc2ccco2)cc1	none
CCN1CSC(=S)N(Cc2ccccc2)C1	AID504770 -2.9
O=C(Nc1cccc(F)c1)N1CCN(Cc2ccccc2)CC1	none
C1=C(C23CC4CC(CC(C4)C2)C3)SC2=NCCN12	Mtb MbtI inh 68.7
CCOc1ccc(OCC(=O)Oc2ccc3c(c2)OCO3)cc1	none
CNc1c(NC(=O)Nc2cccc(OC)c2)c(=O)oc2ccccc12	none
COc1cc(/C=C/C(=O)OCC(=O)N2C(C)CCCC2C)ccc1O (stereo not given)	none
Cc1noc(C)c1-c1ccc(Cl)c(C(=O)O)c1	none
O=c1c(=Nc2ccc(O)cc2)c(=O)c2ccccc12	PV pol inh 49 (no result: Mtb MenB inh)
Cc1cccc(NC(=O)c2c(NC(=O)C(F)(F)F)sc3c2CCCCC3)c1	none (no result: Mtb MbtI inh, Mtb MenB inh, AID504770)
CSc1ccc(-c2nc3ccccc3c(=O)[nH]2)cc1	none
N=C(N)SCC(=O)Nc1ccccc1	Mtb MenB inh 22.7
CC(C)c1ccc(NC(=S)Sc2ccc(F)cc2F)cc1	Mtb MbtI inh 65
C#CCN1C(=O)S/C(=C/c2cc(CC=C)c(O)c(OC)c2)C1=O	none
Cc1ccc(-c2c(CN3CCN(c4cccc(C(F)(F)F)c4)CC3)csc2C)cc1	PV pol inh 89 (no result: Mtb MbtI inh, Mtb MenB inh, AID504770)
O=C(Nc1ccncc1)c1ccc(Oc2cc(Cl)cc(Cl)c2)o1	none (no result: Mtb MbtI inh, Mtb MenB inh, PV pol inh)
